# Inconclusive results are not listed. Calls of active or inactive are those of the source. Calls come from the whole dose curve.
# Biological target: Vitamin D3 receptor (Homo sapiens) (UniProt P11473)
# Assay: qHTS assay for small molecule agonists of vitamin D receptor signaling (AID 588543)
# Details: HEK293T VDR-UAS-bla, beta-lactamase ratio, 16 h; series mostly up to 76.8 µM; activation: at the top concentration
# From the text: NIH Chemical Genomics Center [NCGC]
# U.S. Environmental Protection Agency [EPA]
# National Institutes of Environmental Health Sciences [NIEHS]
# National Toxicology Program [NTP]
# The Vitamin D receptor (VDR) is a member of nuclear hormone receptor superfamily and it plays a critical role in calcium homeostasis and bone metabolism. It plays a role in inducing cell differentiation, inhibiting cell growth and in thrombogenicity. So, VDR that mediates these effects represents a pharmacological target in prevention and treatment of hyperproliferative malignancies, such as cancer and psoriasis, cardiovascular, immunological, inflammatory and renal diseases etc.
# NCGC Assay Protocol Summary
# Using a beta-lactamase reporter-gene under control of Vitamin D receptor (VDR) response element, a cell-based assay [GeneBLAzer (VDR -UAS-bla assay developed by Invitrogen] was used to measure VDR ligands signaling. GeneBLAzer VDR -UAS-bla HEK293T cells were used with assay medium containing 2% charcoal-stripped FBS. The assay was performed in clear bottom black Greiner 1536-well plates. 1-alpha,25-Dihydroxy vitaminD3 was used as a positive control in the screen. Library compounds were measured for their ability to stimulate the reporter gene activity. Compounds were screened in a titration series in 1536-well format. The fluorescence intensity (405 nm excitation, 460/530 nm emission) was measured using an EnVision plate reader. Data was normalized relative to 1-alpha,25-Dihydroxy vitaminD3 control (50 nM, 100%) and DMSO only wells (basal, 0%). Concentration-response titration points for each compound were fitted to the Hill equation yielding concentrations of half-maximal stimulation (EC50) and maximal response (efficacy) values.
# qHTS protocol for VDR beta-lactamase assay in agonist mode
# [Step] [Parameter] [Value] [Description]
# 1. Reagent; 6 uL; 2000 cells/well
# 2. Incubation; 37 C for 5 hrs
# 4. Controls (1-alpha,25-Dihydroxy vitaminD3); 23 nL,
# - Final concentrations of 50 nM and 15 nM in two columns
# 5. Incubation; 37 C for 16 hrs
# 6. Detection reagent; 1 uL of CCF4-dye
# 7. Incubation; RT for 2 hrs
# 8. Detection; Fluorescence; Envision plate reader
# Vitamin D3 receptor (Homo sapiens), sequence (P11473 whole entry, looked up): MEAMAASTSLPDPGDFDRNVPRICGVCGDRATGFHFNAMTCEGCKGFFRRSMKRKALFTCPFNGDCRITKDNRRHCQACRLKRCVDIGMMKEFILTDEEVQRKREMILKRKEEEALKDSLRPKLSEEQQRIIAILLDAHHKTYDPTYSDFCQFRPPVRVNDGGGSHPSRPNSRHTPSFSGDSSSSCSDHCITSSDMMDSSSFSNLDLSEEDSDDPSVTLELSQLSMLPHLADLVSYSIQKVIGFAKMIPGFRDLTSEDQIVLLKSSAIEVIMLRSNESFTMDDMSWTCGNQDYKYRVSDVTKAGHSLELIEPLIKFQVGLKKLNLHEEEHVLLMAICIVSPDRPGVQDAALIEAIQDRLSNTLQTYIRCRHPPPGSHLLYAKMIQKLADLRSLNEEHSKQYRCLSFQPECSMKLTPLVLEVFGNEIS
SMILES,activation,outcome
CCOP(=S)(OCC)SCn1nnc2ccccc2c1=O,-4.96% (inactive),
COc1ccc(O)c(C(C)(C)C)c1,3.77% (inactive),
COP(=O)(OC)Oc1ccc([N+](=O)[O-])cc1,4.34% (inactive),
CO/N=C(/C(=O)OC)c1ccccc1COc1ccccc1C,-9.85% (inactive),
CC1=C(C(=O)Nc2ccccc2)SCCO1,5.47% (inactive),
COc1nc(C)nc(NC(=O)NS(=O)(=O)c2ccccc2Cl)n1,6.78% (inactive),
COc1ccc(/C(=C/C(=O)N2CCOCC2)c2ccc(Cl)cc2)cc1OC,-3.27% (inactive),
[Cu+2].[O-]c1cccc2cccnc12.[O-]c1cccc2cccnc12,14.8% (inactive),
O=Cc1cccc(Oc2ccccc2)c1,-2.16% (inactive),
CCOP(=O)(OCC)Oc1ccc([N+](=O)[O-])cc1,11.5% (inactive),
CC(Oc1cccc(Cl)c1)C(=O)O (stereo not given),-1.47% (inactive),
CN(C)P(=O)(N(C)C)N(C)C,0.739% (inactive),
Cc1cc(C2CC2)nc(Nc2ccccc2)n1,-0.562% (inactive),
Clc1ccccc1-c1nnc(-c2ccccc2Cl)nn1,3.75% (inactive),
Clc1ccc([C@]2(Cn3cncn3)C[C@H](Br)CO2)c(Cl)c1,,inactive
CC(C)Oc1cc(-n2nc(C(C)(C)C)oc2=O)c(Cl)cc1Cl,-7.77% (inactive),
Cc1ccccc1CO[C@@H]1C[C@@]2(C(C)C)CC[C@]1(C)O2,-1.59% (inactive),
Cc1ccc(-c2c(Cl)nc(C#N)n2S(=O)(=O)N(C)C)cc1,6.64% (inactive),
CSc1nnc(C(C)(C)C)c(=O)n1N,-2.46% (inactive),
O=C1C2(Cl)C3(Cl)C4(Cl)C(Cl)(Cl)C5(Cl)C3(Cl)C1(Cl)C5(Cl)C24Cl (stereo not given),,inactive

SMILES,activation,outcome
Cc1cc(Cl)ccc1N=CN(C)C,-2.27% (inactive),
N#CC(Br)(Br)C(N)=O,-6.57% (inactive),
CCC(C)n1c(=O)[nH]c(C)c(Br)c1=O (stereo not given),-1.26% (inactive),
CCCCCCCCn1sccc1=O,,inactive
CCCCCCCCCCCCC1=C(OC(C)=O)C(=O)c2ccccc2C1=O,-10.5% (inactive),
Oc1ccc(C2(c3ccc(O)cc3)c3ccccc3-c3ccccc32)cc1,-4.44% (inactive),
CC(C)=CC1C(C(=O)OCc2coc(Cc3ccccc3)c2)C1(C)C (stereo not given),0.838% (inactive),
CNC(=O)Oc1cccc(N=CN(C)C)c1,5.36% (inactive),
CS(=O)(=O)c1cc(C(F)(F)F)ccc1C(=O)c1cnoc1C1CC1,-6.83% (inactive),
C/C=C(\C)C(=O)O[C@H]1C[C@@H](OC(C)=O)[C@@]2(C(=O)OC)CO[C@H]3[C@@H](O)[C@@](C)([C@]45O[C@@]4(C)[C@H]4C[C@@H]5O[C@@H]5OC=C[C@@]54O)[C@H]4[C@]1(CO[C@]4(O)C(=O)OC)[C@@H]32,-2.82% (inactive),
CC(C)(C)C(=O)[C@@H](Oc1ccc(Cl)cc1)n1cncn1,0.83% (inactive),
OC(c1ccc(Cl)cc1)(c1ccc(Cl)cc1)C(Cl)(Cl)Cl,,inactive
CCOP(=S)(OCC)Oc1nc(Cl)n(C(C)C)n1,-1.4% (inactive),
CCNP(=S)(OC)O/C(C)=C/C(=O)OC(C)C (stereo not given),3.66% (inactive),
O=C(NC(=O)c1c(F)cccc1F)Nc1ccc(Cl)cc1,6.37% (inactive),
CCNc1nc(Cl)nc(NC(C)(C)C)n1,-6.03% (inactive),
CCCCCCCCCCCCCCC(Br)C(=O)O (stereo not given),2.04% (inactive),
CC(C)N(C(=O)CCl)c1ccccc1,-6.49% (inactive),
Cc1cc(C)nc(Nc2ccccc2)n1,-4.48% (inactive),
CCOP(=S)(OCC)OC(Cl)C(Cl)(Cl)Cl (stereo not given),-1.64% (inactive),

# Reference: PubChem BioAssay (NCATS)
